Assay results as given in PubChem BioAssay AID1558 (National Center for Advancing Translational Sciences (NCATS), 2009).
Records with an inconclusive call do not appear. Where a structure was tested more than once in an assay, its records may differ in their call. Active and inactive are the calls of the source. Calls follow the shape of the dose curve; as a rule, active = well fitted inhibition curve with a large enough effect; inconclusive = small, poorly fitted or top-dose-only effect; inactive = flat fitted curve, though single readings scatter.

Target: Microtubule-associated protein tau (Homo sapiens) (UniProt P10636)
Test: Confirmation Concentration-Response Assay for Inhibitors of Tau Fibril Formation, Thioflavin T Binding
Conditions: recombinant tau K18 P301L (four-repeat tau fragment) heparin fibrillization, ThT fluorescence; series mostly up to 100 µM
From the text: NIH Molecular Libraries Probe Production Network [MLPCN] NIH Chemical Genomics Center [NCGC] MLPCN Grant: X01 MH083262-01 Assay Provider: Carlo Ballatore, University of Pennsylvania NCGC Assay Overview: The microtubule-associated protein tau is an abundant protein in the axons of neurons that stabilizes microtubules. With its ability to modulate microtubule dynamics, tau contributes directly or indirectly, to key structural and regulatory cellular functions. Particularly important is the influence tau exerts on axonal transport, which allows signaling molecules, trophic factors and other essential cellular constituents to travel along the axons. Under pathological conditions, tau becomes sequestered into insoluble aggregates called neurofibrillary tangles. This phenomenon is believed to have pathological consequences by promoting axonal transport deficits that ultimately lead to synaptic dysfunction and neuronal loss. To identify inhibitors of tau aggregation, a heparin-induced tau fibril formation assay was used that employed a recombinantly expressed fragment of tau, K18 (Q242-E372), bearing a P301L mutation (Gustke et al. 1994; Hong et al. 1998). This assay monitors tau fibrillization by Thioflavin T (ThT) fluorescence. Gustke, N., B. Trinczek, et al. (1994). "Domains of tau protein and interactions with microtubules." Biochemistry 33(32): 9511-22. Hong, M., V. Zhukareva, et al. (1998). "Mutation-specific functional impairments in distinct tau isoforms of hereditary FTDP-17." Science 282(5395): 1914-7. Li, W. and V. M. Lee (2006). "Characterization of two VQIXXK motifs for tau fibrillization in vitro." Biochemistry 45(51): 15692-701. von Bergen, M., S. Barghorn, et al. (2001). "Mutations of tau protein in frontotemporal dementia promote aggregation of paired helical filaments by enhancing local beta-structure." J Biol Chem 276(51): 48165-74.
For screening, 2 uL/well human K18 P301L (15 uM unlabeled and 0.24 uM Alexa 594-labeled tau, final concentrations) in reagent buffer (100 mM sodium acetate pH 7) was dispensed into black solid 1536-well plates (Grenier) using a solenoid-based dispenser. Following transfer of 23 nL compound or DMSO vehicle by a pin tool, 2 uL/well heparin (20 uM final concentration) in reagent buffer was added and the plate centrifuged 15 s at 1000 RPM. Plates were incubated 6 hr at 37 C and then 1 uL/well ThT (30 uM final concentration) was added. After a 1 hr ambient incubation, the plates were read by an Envision (Perkin Elmer) to monitor ThT fluorescence (450/8 nm excitation and 510/23 nm emission). Keywords: NIH Roadmap, MLPCN, MLI, MLSMR, NCGC, qHTS, tau, tauopathies, Alzheimer's disease, fibril, neurodegeneration, aggregation

Microtubule-associated protein tau (Homo sapiens), sequence (P10636 561-689 P618L limits assumed): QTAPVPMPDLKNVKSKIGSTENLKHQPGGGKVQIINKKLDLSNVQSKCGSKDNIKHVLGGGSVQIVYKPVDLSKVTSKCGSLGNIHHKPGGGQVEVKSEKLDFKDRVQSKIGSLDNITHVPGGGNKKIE

Potency, active:
O=C(O)CC1S/C(=N/N=C/c2ccc(-c3ccccc3[N+](=O)[O-])o2)NC1=O (stereo not given) 11.2 µM
O=C(O)CC1S/C(=N/N=C/c2ccc(-c3ccc(Cl)cc3[N+](=O)[O-])o2)NC1=O (stereo not given) 1.58 µM
O=C(NCCCO)Nc1ccc2nc(-c3ccco3)c(-c3ccco3)nc2c1 3.16 µM
O=C(Nc1sc2c(c1C(=O)Nc1cccc(Cl)c1)CCCC2)c1cccs1 3.55 µM
Nc1scc2c(CO)nn(-c3ccccc3)c(=O)c12 3.98 µM
O=C(Nc1ccc(-c2nc3ccccc3o2)cc1)c1ccc(N2CCOCC2)c([N+](=O)[O-])c1 1.12 µM
Oc1ccccc1CNc1cccc2cccnc12 39.8 µM
Nc1nn(-c2ccccc2)c(=O)c2c(N)scc12 5.01 µM
Nc1cc(-c2ccncc2)c[nH]c1=O 10 µM
COc1ccc2[nH]c(=O)c(CNc3ccccc3OC)cc2c1 25.1 µM
O=C(O)CSc1cc(NS(=O)(=O)c2cccc([N+](=O)[O-])c2)c2ccccc2c1O 2 µM
O=S(=O)(c1ccc(N=C2NN=C(c3cc(F)ccc3F)CS2)cc1)N1CCOCC1 4.47 µM
CCN(CC)C(=O)c1nn(-c2ccc(OC)cc2)c(=O)c2c(N)scc12 10 µM
Nc1scc2c(C(=O)O)nn(-c3ccccc3)c(=O)c12 6.31 µM
CN(C)c1ccc(-c2cc[nH]c(=O)c2N)cc1 1.58 µM
CC(=O)Nc1nc(C)c(-c2csc(Nc3ccc(O)cc3)n2)s1 15.8 µM
NC[C@H](O)c1ccc(O)c(O)c1 5.62 µM
Nc1scc2c(C(=O)NCc3ccccc3)nn(-c3ccccc3)c(=O)c12 7.08 µM
COc1ccc(-n2nc(C(=O)O)c3csc(N)c3c2=O)cc1 1 µM
CCN(CC)c1ccc2oc(=O)c(C)nc2c1 10 µM

Potency, 1 µM (active) and inactive:
O=C(Cc1ccccc1)Nc1sc2c(c1C(=O)Nc1ccc(Cl)cc1)CCCC2

Potency, inactive:
Cc1ccc(C(=O)Nc2nc(=O)n(C(=O)CC(C)C)s2)cc1
COc1cccc(/C=C2/SC(=S)N(CC(=O)Nc3nccs3)C2=O)c1
Cc1ccc(NC(=O)c2c(NC(=O)Cc3ccccc3)sc3c2CCCC3)cc1
COc1cccc(/C=C2/SC(=S)N(CC(=O)Nc3nnc(C)s3)C2=O)c1
COc1ccc2c(c1)c(CC(=O)N1CCOCC1)c(C)n2C(=O)c1ccc(Cl)cc1
O=S(=O)(c1ccc(NC(=S)N/N=C/c2ccc(N3CCOCC3)cc2)cc1)N1CCOCC1
CCN(c1ccccc1)S(=O)(=O)c1nnc(NC(=O)C(C)(C)C)s1
CCn1nccc1C(=O)Nc1cc(Cl)cc(Cl)c1
O=C(Cc1ccccc1)Nc1sc2c(c1C(=O)Nc1ccc(Cl)cc1)CCOC2
O=C(NCc1cccnc1)C1CCN(S(=O)(=O)c2cccs2)CC1
COc1ccc(NC(=O)c2c(NC(=O)Cc3ccccc3)sc3c2CCCC3)cc1
O=C(Nc1ccccc1)Nc1ccccc1
COC(=O)CSc1nc2ccc(NC(=O)CSc3nnnn3Cc3ccccc3)cc2s1
COC(=O)c1c(N)sc2c1C(C(=O)OC)CC2 (stereo not given)
CCOC(=O)c1c(N)sc2c1CN(C)CC2
COC(=O)C1CCc2sc(N)c(C(=O)OCc3ccccc3)c21 (stereo not given)
COC(=O)c1c(NC(=O)C(C)(C)C)sc2c1C(C(=O)OC)CC2 (stereo not given)
Cc1nc2ccccc2oc1=O
N#Cc1cccc(NC(=O)c2ccc3c(c2)N(Cc2cccc(Cl)c2)C(=O)c2ccccc2S3(=O)=O)c1
